Reference: PubChem BioAssay (NCATS)
Inconclusive results are not listed. The source made the active and inactive calls. Calls follow the shape of the dose curve; as a rule, active = well fitted cell-killing curve with a large enough effect; inconclusive = small, poorly fitted or top-dose-only effect, or effect the other way; inactive = no such curve, though single readings can be large or run the other way.

How the values were obtained:
[1] = Quantitative High-Throughput drug screen in 47 multiple myeloma cell lines against the NCATS MIPE library collection: KMS28PE_JCRB cell viability assay (AID 1918983); also: nearly all actives have a fitted effect of over 35% in size; also: potency is read from the fitted curve at half-maximal effect
Method in brief: (§1)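 Inhibition of viability over 48 h was scored by ATP content (CellTiter-Glo) in 500-cell wells. Zero and full viability were defined by media-only and DMSO-only wells.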

[2] = Quantitative High-Throughput drug screen in 47 multiple myeloma cell lines against the NCATS MIPE library collection: OCIMY5_PLB cell viability assay (AID 1918988); also: nearly all actives have a fitted effect of over 65% in size; also: potency is read from the fitted curve at half-maximal effect
Method in brief: as §1

[3] = Quantitative High-Throughput drug screen in 47 multiple myeloma cell lines against the NCATS MIPE library collection: OPM1_PLB cell viability assay (AID 1918989); also: nearly all actives have a fitted effect of over 40% in size; also: potency is read from the fitted curve at half-maximal effect
Method in brief: as §1

[4] = Quantitative High-Throughput drug screen in 47 multiple myeloma cell lines against the NCATS MIPE library collection: SKMM1_PLB cell viability assay (AID 1919863); conditions: SKMM1 myeloma viability, CellTiter-Glo ATP, 48 h; viability: hits give low values; also: nearly all actives have a fitted effect of over 35% in size; also: potency is read from the fitted curve at half-maximal effect; as to viability: series mostly up to about 46 µM
Method in brief: as §1

[5] = Quantitative High-Throughput drug screen in 47 multiple myeloma cell lines against the NCATS MIPE library collection: U266_ATCC cell viability assay (AID 1919864); also: nearly all actives have a fitted effect of over 35% in size; also: potency is read from the fitted curve at half-maximal effect
Method in brief: as §1

[6] = Quantitative High-Throughput drug screen in 47 multiple myeloma cell lines against the NCATS MIPE library collection: XG6_PLB cell viability assay (AID 1919865); also: nearly all actives have a fitted effect of over 40% in size; also: potency is read from the fitted curve at half-maximal effect
Method in brief: as §1

[7] = Quantitative High-Throughput drug screen in 47 multiple myeloma cell lines against the NCATS MIPE library collection: KMS34_JCRB cell viability assay (AID 1918985);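 also: 100% = DMSO-only wells and 0% = media-only wells; nearly all actives have a fitted effect of over 40% in size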
Method in brief: as §1

[8] = Quantitative High-Throughput drug screen in 47 multiple myeloma cell lines against the NCATS MIPE library collection: OCIMY7_PLB cell viability assay (AID 1918987); also: potency is read from the fitted curve at half-maximal effect; nearly all actives have a fitted effect of over 65% in size
Method in brief: as §1

[9] = Quantitative High-Throughput drug screen in 47 multiple myeloma cell lines against the NCATS MIPE library collection: L363_DSMZ cell viability assay (AID 1918984); also: nearly all actives have a fitted effect of over 40% in size; also: potency is read from the fitted curve at half-maximal effect
Method in brief: as §1

CNNCc1ccc(C(=O)NC(C)C)cc1
active: Potency [1] 13.2 µM | Potency [2] 16.6 µM | Potency [4] 9.35 µM
inactive: Potency [3] | Potency [5] | Potency [6]

CCOc1cc(N)c(Cl)cc1C(=O)NCC1CN(Cc2ccc(F)cc2)CCO1 (centres undefined)
inactive: Potency [1] | Potency [7] | Potency [2] | viability [4] 114% | Potency [5] | Potency [6]

NC(=O)c1cccc(N)c1
active: Potency [8] 4.69 µM
inactive: Potency [1] | Potency [7] | Potency [2] | Potency [3] | viability [4] 132% | Potency [5]

CCn1cc(C(=O)O)c(=O)c2cc(F)c(N3CCNCC3)cc21
active: Potency [1] 2.96 µM
inactive: Potency [2] | Potency [6]

O=C(O)c1cn(C2CC2)c2cc(N3CCNCC3)c(F)cc2c1=O
inactive: Potency [1] | Potency [7] | Potency [3] | viability [4] 166% | Potency [5] | Potency [6]

C[C@@H](NCCCc1cccc(C(F)(F)F)c1)c1cccc2ccccc12
inactive: Potency [1] | Potency [9] | Potency [7] | Potency [2] | viability [4] 110% | Potency [5] | Potency [6]

CCN(CC)CCn1c(=O)c(Cc2ccc(OC)cc2)nc2ccccc21
inactive: Potency [1] | Potency [9] | Potency [2] | Potency [3] | viability [4] 134% | Potency [5]

CN(Cc1cc(Br)cc(Br)c1N)C1CCCCC1
inactive: Potency [1] | Potency [9] | Potency [3] | Potency [6]

CCOC(=O)[C@H](CCc1ccccc1)N[C@H]1CCc2ccccc2N(CC(=O)O)C1=O
active: Potency [1] 20.9 µM | Potency [9] 7.43 µM | Potency [2] 23.5 µM | Potency [3] 16.6 µM | Potency [5] 18.7 µM | Potency [6] 14.8 µM

O=C(O)c1cccnc1
inactive: Potency [1] | Potency [9] | Potency [7] | Potency [3] | viability [4] 107% | Potency [5]

N[C@@H](C(=O)N[C@@H]1C(=O)N2C(C(=O)O)=C(Cl)CS[C@H]12)c1ccccc1
inactive: Potency [1] | Potency [7] | Potency [3] | viability [4] 123% | Potency [6]

COc1cccc(N(C)C(=S)Oc2ccc3c(c2)CCCC3)n1
inactive: Potency [1] | Potency [7] | Potency [3] | viability [4] 139% | Potency [5]

CC(C)(C)NC(=O)[C@H]1CC[C@H]2[C@@H]3CC[C@H]4NC(=O)C=C[C@]4(C)[C@H]3CC[C@]12C
active: Potency [8] 0.332 µM | Potency [2] 0.59 µM | Potency [3] 2.64 µM | Potency [5] 0.743 µM | Potency [6] 0.132 µM
inactive: Potency [1] | Potency [7] | viability [4] 142%

COC(c1ccccc1)(c1ccccc1)[C@H](Oc1nc(C)cc(C)n1)C(=O)O
inactive: Potency [1] | Potency [7] | Potency [3] | Potency [5] | Potency [6]

NC(=O)c1cccnc1
active: Potency [6] 16.6 µM
inactive: Potency [1] | Potency [2] | viability [4] 105% | Potency [5]

CNC1CCCN(c2c(F)cc3c(=O)c(C(=O)O)cn(C4CC4)c3c2OC)C1 (centres undefined)
inactive: Potency [1] | viability [4] 118% | Potency [6]
active: Potency [8] 1.32 µM | Potency [3] 5.9 µM

Nc1nc(N)nc(-c2cc(Cl)ccc2Cl)n1
inactive: Potency [1] | Potency [9] | Potency [7] | Potency [3] | viability [4] 131% | Potency [5]

CC(C(=O)O)c1ccc2c(c1)CC(=O)c1ccccc1S2 (centres undefined)
inactive: Potency [1] | Potency [3]

CCCOc1ccc(C(=O)OCCN(CC)CC)cc1N
inactive: Potency [1] | Potency [7] | Potency [2] | Potency [3] | viability [4] 118% | Potency [6]
